The values below come from PubChem BioAssay AID1851 (National Center for Advancing Translational Sciences (NCATS), 2009).

Out of some 16,000 compounds screened, about 5,800 (36%) were called active. Not shown: some 23% with an inconclusive outcome. This is one part of the list. Values without a mark were called inactive. Calls follow the shape of the dose curve; as a rule, active = well fitted curve in the direction sought with a large enough effect; inconclusive = small, poorly fitted or top-dose-only effect, or effect the other way; inactive = no such curve, though single readings can be large or run the other way.
% is scaled to controls: 0 for no effect and ±100 for the full control effect.

For this assay, the target named is Cytochrome P450 2C19 (Homo sapiens) (UniProt P33261). Kind of assay: Cytochrome panel assay with activity outcomes. To be noted: recombinant CYP, pro-luciferin dealkylation, luminescence, p450-cyp2c19; series mostly up to 57.1 µM; activity, negative = inhibition: at the top concentration.
Chain of Cytochrome P450 2C19 (Homo sapiens) (P33261 whole entry, looked up): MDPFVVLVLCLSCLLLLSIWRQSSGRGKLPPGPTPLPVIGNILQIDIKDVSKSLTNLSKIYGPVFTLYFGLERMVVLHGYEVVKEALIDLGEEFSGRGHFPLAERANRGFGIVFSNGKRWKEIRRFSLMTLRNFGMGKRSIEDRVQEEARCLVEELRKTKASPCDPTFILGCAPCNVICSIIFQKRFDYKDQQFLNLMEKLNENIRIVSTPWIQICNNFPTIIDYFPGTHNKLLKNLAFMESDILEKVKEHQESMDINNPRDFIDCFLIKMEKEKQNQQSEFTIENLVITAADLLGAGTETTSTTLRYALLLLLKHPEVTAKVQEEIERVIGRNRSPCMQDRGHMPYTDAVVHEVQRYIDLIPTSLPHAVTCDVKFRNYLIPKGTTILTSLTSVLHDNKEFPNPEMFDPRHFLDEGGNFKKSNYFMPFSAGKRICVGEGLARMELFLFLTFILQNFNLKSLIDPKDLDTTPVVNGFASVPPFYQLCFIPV
As for `CC(C)NC[C@@H](O)COc1ccccc1-n1cccc1`, the “activity, negative = inhibition” value was -27.9%.
Still for that read-out and setting: for `c1cncc(-c2cncnc2NC2CCNCC2)c1` the value was -38.4%.
As usually defined, the AC50 is the concentration at which the activity in the assay is half-maximal. On to `O=C(NCC1CCCO1)c1onc(CSc2ccccc2F)c1C(=O)O` (configuration not stated), for which the “activity, negative = inhibition” value was 37.7%.
For the compound `O=S(=O)(c1ccccc1)c1cnn2c(C(F)(F)F)cc(-c3ccc(F)cc3)nc12`, the “activity, negative = inhibition” value was -26.6%.
As for `Cc1ccc(C(OC(=O)c2ccco2)C(=O)NC2CCCCC2)cc1` (configuration not stated), the AC50 was 17.8 µM (active).
Consider `CSC1=N/C(=C\c2ccc(Br)o2)C(=O)S1`, for which the AC50 is 10 µM (active).
Same read-out and setting: for `COc1ccc2nc3c(c([Si](C)(C)C(C)(C)C)c2c1)Cn1c-3cccc1=O` the value was 2 µM (active); for `O=[N+]([O-])c1cccc(-c2nc(-c3ccncc3)no2)c1`, 0.891 µM (active).
In the case of `Cc1ccc(NC(=O)Cn2nc([N+](=O)[O-])c(Br)c2C)cc1C`, the AC50 was 5.62 µM (active).
With `OCCNCCCOc1cccc(Cl)c1Cl`, the AC50 was 3.98 µM (active).
`C[C@@H]1O[C@H](O[C@@H]2[C@H](C)O[C@H](O[C@@H]3[C@H](C)O[C@H](O[C@H]4CC[C@]5(C)[C@@H](CC[C@@H]6[C@H]5C[C@@H](O)[C@]5(C)[C@@H](C7=CC(=O)OC7)CC[C@]65O)C4)C[C@@H]3O)C[C@@H]2O)C[C@H](O)[C@@H]1O`: the activity, negative = inhibition was 57.7% [at 25.6 µM].
As to `NS(=O)(=O)c1cc(C(=O)O)c(O)c2ccccc12`, the activity, negative = inhibition was -24.4% [at 11.4 µM].
Consider `O=C(Nc1ccc(C(=O)Nc2ccc(C(=O)Nc3ccc(S(=O)(=O)O)c4cc(S(=O)(=O)O)cc(S(=O)(=O)O)c34)cc2)cc1)Nc1ccc(C(=O)Nc2ccc(C(=O)Nc3ccc(S(=O)(=O)O)c4cc(S(=O)(=O)O)cc(S(=O)(=O)O)c34)cc2)cc1`, for which the “activity, negative = inhibition” value was -38.1%.
With `CC1=C(C(=O)Nc2ccccc2)C(c2ccco2)NC(=S)N1` (configuration not stated), the AC50 was 35.5 µM (active).
With `O=C(c1cnc(N2CCN(c3ncccn3)CC2)c2ccccc12)N1CCN(c2ccccn2)CC1`, the AC50 is 5.01 µM (active).
Take `CN(CCc1ccc(Cl)c(Cl)c1)CCN1CCCCCC1`: the “activity, negative = inhibition” value was -43.2%.
In the case of `O=C(CSc1ccc(C(F)(F)F)cc1[N+](=O)[O-])Nc1ccccc1`, the AC50 was 0.891 µM (active).
The same measure, in the same setting: for `N[C@](CC1c2ccccc2Oc2ccccc21)(C(=O)O)[C@@H]1C[C@@H]1C(=O)O` the value was “inactive”.
`O=C(Oc1ccccc1)N1CCC2(CC1)CN(c1ncccn1)C2`: the “activity, negative = inhibition” value is -27.7%.
For `CCC(=O)n1nc(-c2ccc(OC)cc2)nc1N`, the AC50 was 10 µM (active).
For `CN(C)c1ncc2nc(-c3ccccc3)c(=O)n(CCc3ccccc3)c2n1`, the AC50 result is “inactive”.
Consider `Cc1cccc(-c2nnc(SCc3ccccc3)o2)c1`, for which the AC50 was 11.2 µM (active).
With `O=c1c(-c2ccc(F)cc2)nc2cnc(N3CCOCC3)nc2n1C1CC1`, the “activity, negative = inhibition” value is 2.66%.
With `COc1ccc(NC(=O)COC(=O)c2c(-c3ccccc3)noc2C)cc1`, the AC50 was 8.91 µM (active).
Take `CCCCCCCCCCCCCCCCCCc1ccc(C(=O)/C=C\C(=O)O)cc1`: the “activity, negative = inhibition” value was -4.95%.
As for `O=C(Nc1ccc2oc(-c3ccccc3F)nc2c1)c1ccc2c(c1)OCCO2`, the half-maximal activity concentration (AC50) was 3.98 µM (active).
`COC(=O)CC[C@@H](C)[C@H]1CC[C@H]2[C@H]3CC[C@H]4C[C@@H]5CC[C@@]4(C)C3(O5)[C@@H](Br)[C@@H](Br)[C@@]12C`: the “activity, negative = inhibition” value is -31% [at 11.4 µM].
Turning to `O=c1c2ccc([N+](=O)[O-])c3cccc(c32)c2nc3ccccc3n12`, the “activity, negative = inhibition” value was -7.67%.
On to `NC(=O)c1ccc(NC(=O)C2CCCO2)cc1` (configuration not stated), for which the “activity, negative = inhibition” value is -17.7%.
With `Cc1cc(C2C(C#N)=C(N)Oc3n[nH]c(C)c32)c(C)s1` (configuration not stated), the AC50 is 11.2 µM (active).
Consider `O=C(/C=C/c1ccccc1)NC(NC(=S)Nc1ccc(Cl)cc1)C(Cl)(Cl)Cl` (configuration not stated), for which the AC50 is 3.55 µM (active).
For `Cc1ccccc1NC(=O)CSc1nnc(-c2ccccc2)n1-c1ccccc1`, the AC50 was 2.24 µM (active).
Take `COC(=O)CSc1cc(C(F)(F)F)nc(-c2ccccn2)n1`: the “activity, negative = inhibition” value is -4.93%.
Consider `CN1CCN(c2ncc3ncc(=O)n(CCc4ccccc4)c3n2)CC1`, for which the AC50 is 6.31 µM (active).
Regarding `c1ccc(-c2ccc(C3=Nn4c(Cn5nnc6ccccc65)nnc4SC3)cc2)cc1`, the AC50 was 14.1 µM (active).
In the case of `COc1ccccc1N1CCN(CCCCNS(=O)(=O)c2cccc3c(N(C)C)cccc23)CC1`, the AC50 is 0.501 µM (active).
With `CS(=O)(=O)N1CCC2(CC1)CN(c1cccc(-c3ccccc3)c1)C2`, the “activity, negative = inhibition” value was -17.6%.
Take `Cc1ccc(S(=O)(=O)N2CCN(C(=O)c3ccccc3)C2C(C)C)cc1` (configuration not stated): the AC50 is 7.08 µM (active).
Turning to `CCC(CC)C(=O)NCc1ccc2c(c1)cc(C)n2C`, the AC50 was 14.1 µM (active).
For the compound `O=c1c2ccccc2nnn1CSc1nnc(COc2ccc(Cl)cc2)n1Cc1ccco1`, the AC50 was 14.1 µM (active).
In the case of `CN1C(=O)/C(=C\c2ccccc2)Sc2ccc(C(=O)N3CCN(c4ccccn4)CC3)cc21`, the AC50 is 3.98 µM (active).
As for `CCCCOC(=O)CSCC(=O)Nc1cc(C)on1`, the AC50 was 8.91 µM (active).
As to `Nc1ccc2c3c(cccc13)C(=O)NC2=O`, the “activity, negative = inhibition” value is 22.5%.
Consider `O=C(O)/C=C\C(=O)N1Cc2cc3ccccc3nc2C1`, for which the activity, negative = inhibition was 21.9% [at 11.4 µM].
As to `CN(Cc1ccco1)c1cc(-c2ccc3c(c2)OCO3)ncn1`, the AC50 is 10 µM (active).
Same read-out and setting: for `c1ccc2c(-n3ccnc3)nc(-c3ccoc3)nc2c1` the value was 20 µM (active).
Take `O=C(c1cc(C(F)(F)F)cc(C(F)(F)F)c1)N1CCC2(CC1)CN(c1ccccn1)C2`: the “activity, negative = inhibition” value was 1.83%.
Consider `COc1ccc(CNc2nc(-c3c(C)noc3C)nc3ccccc23)c(OC)c1`, for which the AC50 was 3.16 µM (active).
As to `CN(C)c1ncnc2ccc(-c3ccccc3C#N)cc12`, the “activity, negative = inhibition” value is -19.8%.
Consider `CCN1C(=O)[C@H]2[C@H]3[C@H](O)[C@H](O)C/C(=N/O[C@@H](C)c4cc(-c5c(C)cc(C)cc5C)no4)[C@@H]3CC[C@@H]2C1=O`, for which the “activity, negative = inhibition” value was -26.1% [at 11.4 µM].
As for `N[C@@H](CSC(=O)c1ccccc1)C(=O)O`, the activity, negative = inhibition is 16.7% [at 11.4 µM].
For `O=C(O)[C@H]1CN(CCCP(=O)(O)O)CCN1`, the “activity, negative = inhibition” value is -8.91%.
